HT1080-NT tox = kills 2HG-producing HT-1080-NT fibrosarcoma cells; 1.6% of 360,000 active; Potency, µM (highest dose often 46.1 µM), for inactives: at the highest dose activity, negative = less viability, usual class: cytotoxic; HT-1080-NT fibrosarcoma viability, CellTiter-Glo ATP luminescence, 48 h;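 also: NT is the 2HG producing partner of a matched IDH1 knockdown line; potency is read from the fitted curve at half-maximal effect; 0% = DMSO-treated cells and -100% = media-only wells without cells; nearly all actives have a fitted effect of over 55% in size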
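Luminescent CellTiter-Glo readout after 48 hours of compound exposure at 37 degrees C defined viability of HT-1080-NT cells. Activity was normalized to DMSO wells and cell-free media wells; concentration-response curves were fitted and assigned curve classes.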
DT40 TDP1 CPT = DT40-hTDP1 cell growth loss with CPT; chicken DT40 Tdp1-/-;hTDP1 cells + 20 nM CPT, ATP luminescence, 48 h; Potency, µM (top dose mostly 46.2 µM), inactives show at the top dose activity change, negative = growth inhibition, usual class: inhibitors; 12% of 420,000 active; AID 686979; also: potency is read from the fitted curve at half-maximal effect; nearly all actives have a fitted effect of over 55% in size
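Cell growth measured by CellTiter-Glo luminescence after a minimum 48 h, 37 C compound exposure with 20 nM CPT in Tdp1-knockout DT40 cells stably expressing hTDP1, seeded 400/well; qHTS titration format.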
DT40 TDP1 no CPT = qHTS for Inhibitors of human tyrosyl-DNA phosphodiesterase 1 (TDP1): qHTS in cells in absence of CPT. DT40 Tdp1-/- hTDP1 cells, no CPT, ATP luminescence, 48 h. AID 686978, 2013. Potency, µM (highest dose often 46.2 µM), for inactives: at the top dose activity change, negative = growth inhibition, actives largely listed as inhibitors. 15% of 420,000 active; also: potency is read from the fitted curve at half-maximal effect; nearly all actives have a fitted effect of over 55% in size
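A cellular qHTS used chicken DT40 cells lacking endogenous Tdp1 but carrying stably transfected human TDP1. Compounds were applied without camptothecin, and cell growth kinetics were judged by ATP-dependent luminescence after ≥48 hr.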
IL-1B inflam inh = inhibitors of inflammasome signaling (IL-1 beta secretion). 4.7% of 360,000 active. activity change, % at 57.5 µM. THP-1 LPS/ATP IL-1B secretion, AlphaLISA, 16 h; hits give low values; in the data active = activity change below about -50%; inconclusive = mostly about -30% to -49%
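THP-1 cells pretreated 1 hr with compounds (up to 57.5 uM final), then stimulated with LPS (250 ng/mL final) plus ATP (1.25 mM final); secreted IL-1B measured by AlphaLISA after 16 hr, decreased signal indicating inhibition.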
HT1080 IDH1KD tx = toxicity to HT-1080 IDH1 knockdown cells (counter line); 2% of 360,000 active; Potency, µM (series often up to 46.1 µM), for inactives: top-dose activity, negative = toxicity, most hits filed as cytotoxic; HT-1080 IDH1 knockdown viability, ATP luminescence, 48 h;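 also: potency is read from the fitted curve at half-maximal effect; 0% = DMSO wells and -100% = cell-free medium wells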
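% activity derives from luminescence (CellTiter-Glo), normalised to DMSO and no-cell wells. HT-1080-IDH1KD cells, 750/well, had 48 h compound exposure at 37 °C.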
Active calls of the source: *; ? = inconclusive; nt = no result shown; [ ] = another dose, or the depositor's remark. Most compounds without a hit are left out; they make up all but 19% or so of the library. Unless noted, calls follow the shape of the dose curve; as a rule, active = well fitted curve in the direction sought with a large enough effect; inconclusive = small, poorly fitted or top-dose-only effect, or another doubt; inactive = no such curve, though single readings can be large; an effect the other way counts as inactive or inconclusive. Unless noted, % is scaled to controls: 0 for no effect and ±100 for the full control effect.

SMILES	HT1080-NT tox	DT40 TDP1 CPT	DT40 TDP1 no CPT	IL-1B inflam inh	HT1080 IDH1KD tx
O=C(O)C1CN(C(=O)c2ccccc2)c2cc(Cl)ccc2O1 (configuration not stated)	9%	-9%	-14%	27	6%
NC(=O)CC(NC(=O)c1ccccc1)c1ccc(N2CCN(c3ccccc3)CC2)c([N+](=O)[O-])c1 (configuration not stated)	-7%	21µM*	13µM*	-10	-10%
Cc1ccc2c(c1)N(C(=O)CCC(=O)O)CCO2	-10%	-19%	?	11	5%
CCOc1ccc(NC(=O)c2cc(=O)c3ccc(C)c(C)c3o2)cc1	nt	?	9.2µM*	nt	nt
CN(C)CCCNC(=S)NCC(c1ccc(Cl)cc1Cl)c1c[nH]c2ccccc12 (configuration not stated)	21µM*	?	?	-104*	16µM*
C#Cc1ccc(NC(=O)C2(C)CCN2C(=O)C2(c3ccccc3)CCCC2)cc1 (configuration not stated)	?	23µM*	16µM*	?	?
CC(C)n1nnnc1C1c2ccccc2C(=O)N1Cc1cccc(F)c1 (configuration not stated)	10%	2%	?	35	5%
O=C(c1cccc(S(=O)(=O)N2CCN(c3ccccc3)CC2)c1)N1CCCC(C(F)(F)F)C1 (configuration not stated)	?	7.3µM*	5.2µM*	-3	-11%
O=C(Nc1ccc2nc(-c3cccnc3)[nH]c2c1)c1ccccc1F	-17%	?	?	176	-1%
Cc1noc(C)c1COC(=O)c1ccc(F)c(S(=O)(=O)N2CCOCC2)c1	4%	3%	6%	31	1%
COc1cc(N(C)C)ccc1C=c1c2ccccc2n2c1cc(-c1ccccc1)[n+]2C	?	0.52µM*	0.37µM*	-100*	12µM*
Cc1nnsc1SCCNC(=O)Nc1ccc(Cl)cc1	21%	?	?	-8	3%
COCCn1c(N2CCN(c3ccc(OC)cc3)CC2)nc2c1c(=O)n(C)c(=O)n2C	2%[9.24 µM]	?	?	0	-8%
COc1ccc(C(=O)N2CCN(c3ccccc3)CC2)cc1S(=O)(=O)NC1CC1	-1%	-3%	3%	2	-1%
CCOc1ccccc1CN1[C@@H](c2ccc(OC)cc2)CC(C(=O)OC)(C(=O)OC)[C@H]1c1ccccc1	5%	?	15µM*	-13	-5%
O=S(=O)(Cc1cc(Cl)nc(-c2ccccc2)n1)c1ccccc1	2%	-12%	?	-70*	?
COc1ccc(-c2csc3ncnc(Nc4ccc(OC)cc4OC)c23)cc1	nt	4.1µM*	?	nt	nt
CC12CCC(C(=O)O)(c3nc4cc([N+](=O)[O-])ccc4nc31)C2(C)C (configuration not stated)	34%	0%	1%	0	12%
Cc1cccc(-n2cnc3cc(C(=O)NCc4ccccc4Cl)ccc32)c1	nt	16µM*	?	nt	nt
CCc1ccc(-c2cc(C)no2)cc1S(=O)(=O)N1CCOc2ccccc21	?	?	?	-5	?
CCN1CCN(C(=O)c2ccc3c(c2)c(C)c(C)n3Cc2ccccc2)CC1	-2%	?	-43%	-15	-22%
COc1cccc(C(=O)NC(=S)Nc2ccccc2N2CCCCC2)c1	-11%	?	?	14	0%
CN(C(=O)CSc1nnnn1-c1ccccc1)C1CCS(=O)(=O)C1 (configuration not stated)	10%	1%	-1%	10	24%
O=C(NCc1ccccc1)c1c[nH]c2cc3c(cc2c1=O)OCCO3	-23%	-26%	-26%	-6	?
O=C(/C=C/c1ccco1)NC(=S)Nc1nc(-c2ccc3ccccc3c2)cs1	?	3.3µM*	4.1µM*	-5	?
SMILES	HT1080-NT tox	DT40 TDP1 CPT	DT40 TDP1 no CPT	IL-1B inflam inh	HT1080 IDH1KD tx
Cn1c(=O)[nH]c(=O)c2c1nc(N1CCOCC1)n2CC(=O)c1ccccc1	3%	3%	-21%	36	3%
O=C(Nc1ccc(F)c(Cl)c1)c1cc(C2CCCCN2C(=O)c2ccccc2)on1 (configuration not stated)	?	8.2µM*	6.5µM*	-12	?
O=C(/C=C/c1ccco1)Nc1ccc(Cl)c(S(=O)(=O)N2CCOCC2)c1	-3%	?	?	-2	?
Cc1ccccc1NC1=NC(=S)N(c2ccccc2)C12CCCCC2	-24%	18µM*	?	0	-28%
Cn1c(=O)c2[nH]c(N3CCN(c4ccccc4)CC3)nc2n(C)c1=O	10%	-21%	?	14	11%
O=C(CCS(=O)(=O)c1ccc(F)cc1)Nc1nc(-c2ccccn2)cs1	-27%	8.2µM*	7.3µM*	?	0%
COc1ccc2cc3cc(C(=O)N4CCN(Cc5ccc6c(c5)OCO6)CC4)oc3nc2c1	-28%	?	?	-65*	?
O=C(CCCc1c[nH]c2ccccc12)NCCc1c[nH]c2ccccc12	-20%	?	16µM*	?	-21%
Cc1cc(NC(=O)CSc2nnc(-c3ccncc3)n2-c2ccccc2)no1	-1%	-12%	1%	0	1%
CC(C)CC(C(=O)NCCc1ccccc1)N1Cc2ccccc2C1=O (configuration not stated)	nt	?	21µM*	nt	nt
O=S(=O)(Cc1cc(Cl)nc(-c2ccncc2)n1)c1ccccc1	23µM*	?	?	-97*	?
CCOC(=O)c1ccc(NC(=O)c2sc3nc(N4CCOCC4)c4c(c3c2N)CCCC4)cc1	1%	?	16µM*	17	0%
COc1cc2c(-c3ccc4cc[nH]c4c3)c(-c3ccc(C#N)cc3)oc(=O)c2cc1OC	-4%	5.8µM*	9.2µM*	15	-8%
Cc1ccc(-c2nc3scc(CCNS(=O)(=O)c4ccc(F)c(C)c4)n3n2)cc1	nt	?	21µM*	nt	nt
Cc1ccc(N2CCN(S(=O)(=O)N3CCCCC3)CC2)cc1Cl	11%	?	?	0	29%
COc1ccc(N2CCN(C(=O)c3ccc(C)c(Cl)c3)CC2)cc1	0%	?	18µM*	-9	13%
COc1ccccc1-c1nnc(SCc2ccccn2)n1C	9%	9%	8%	-11	2%
COCC1CCCCN1C(=O)c1cc(COc2ccc3ncccc3c2)on1 (configuration not stated)	2%	1.2µM*	0.92µM*	17	1%
COc1ccc(-n2cc(CNCc3cnc4ccccn34)c(-c3cccc(F)c3)n2)cc1	?	?	?	-73*	0%
Cc1cccc(N2CC(=O)N(c3cccc(C)c3)CC2=O)c1	17%	-6%	-15%	23	1%
